# Experimental data as given in PubChem BioAssay AID720518 (National Center for Advancing Translational Sciences (NCATS), 2013).
# Results filed as inconclusive are left out. A call without a number means that no potency is given here. Activity calls are given as the source filed them. The call rests on the fitted dose curve.
# Assay: qHTS for Inhibitors of Cell Surface uPA Generation: Wild-type Protective Antigen (WT-PrAg) Counterscreen for Cherry-picked Compounds
# Settings: cells, WT protective antigen toxicity counterscreen; series mostly up to 115 µM
row,Compound,Potency
1,CCc1ccccc1NC(=O)CN(C)C(=O)CSc1nnc(Nc2cccc(C)c2C)s1,inactive
2,Cn1c(C2CCCCC2)nc2cc(N)ccc21,inactive
3,CCc1nc(SCC(N)=O)c2c(=O)n(C)c(=O)n(C)c2n1,inactive
4,Cc1cccn2c(CNCC(C)Oc3cccnc3)c(C(=O)N3CCOCC3)nc12 (stereo not given),inactive
5,[N-]=[N+]=NC1C[C@H](n2ccc(=O)[nH]c2=O)O[C@@H]1CO (stereo not given in full),inactive
6,Cc1c(C(=O)N2CCN(S(=O)(=O)c3cccs3)CC2)oc2ccc(F)cc12,inactive
7,O=C(Nc1ccc(S(=O)(=O)N2CCOCC2)cc1)c1cc(-c2ccccc2O)n[nH]1,inactive
8,CCOC(=O)C1=C(C)N(Cc2ccccc2)C(=O)NC1c1ccc(OC)cc1 (stereo not given),inactive
9,CCOc1ccccc1N(CC(=O)Nc1ccc(OC)cc1)S(=O)(=O)c1ccccc1,inactive
10,O=[N+]([O-])c1ccccc1C=NNC(=S)NN=Cc1ccccc1[N+](=O)[O-],inactive
11,CCOc1cc(C)c(S(=O)(=O)N2CCCCC2)cc1C,inactive
12,O=C(Nn1cnnc1)c1ccc(Cl)c(Cl)c1,inactive
13,CCOc1cc(S(=O)(=O)NC2CC(C)(C)NC(C)(C)C2)ccc1Cl,inactive
14,C=CCn1c(=O)c(C(=O)NCCc2ccc(Cl)cc2)c(O)c2cc(OC)c(OC)cc21,inactive
15,COc1ccc(S(=O)(=O)N2CCN(Cc3ccccc3)CC2)c(C)c1,inactive
16,CSc1ccccc1OCc1cc(C(=O)NCCCn2nc(C)cc2C)no1,inactive
17,CCCc1nn2c(=O)cc(CSCC(=O)Nc3ccccc3)nc2s1,inactive
18,O=C(Cn1cnc2c(OCc3ccccc3)ncnc21)NCCCN1CCCC1=O,inactive
19,O=C(CC1(O)C(=O)Nc2ccccc21)c1cccc(Br)c1 (stereo not given),inactive
20,COc1ccc(C(c2sc3nc(C)nn3c2O)N2CCC(C(N)=O)CC2)cc1OC (stereo not given),inactive

row,Compound,Potency
1,Cc1cccc(C)c1NC(=O)c1c(O)c2ccccc2[nH]c1=O,inactive
2,CC(C)NCC1CCc2cc(CO)c([N+](=O)[O-])cc2N1 (stereo not given),inactive
3,CC(C)C[C@H]1CN([C@@H](CC(C)C)CN2CCCC2CN2C(=S)NC[C@@H]2Cc2ccc(O)cc2)C(=S)N1CC1CCCCC1 (stereo not given in full),inactive
4,CCCN1CCN(C2CCCCC2NS(=O)(=O)c2ccc(Cl)cc2)CC1 (stereo not given),inactive
5,C[C@H]1CN([C@@H](C)CO)C(=O)c2cc(NS(=O)(=O)c3ccc(Cl)cc3)ccc2O[C@@H]1CN(C)CC1CCCCC1,inactive
6,CCc1ccc(OCC(=O)N(Cc2cccs2)C2CCS(=O)(=O)C2)cc1 (stereo not given),inactive
7,Cc1nc(N2CCN(c3ccc(Cl)cc3)CC2)[nH]c(=O)c1C,inactive
8,COc1ccc(NC(=O)CCNS(=O)(=O)c2ccccc2F)cc1S(=O)(=O)N1CCOCC1,inactive
9,CC(NC(=O)NC1CCCCC1)C(c1cccs1)N1CCN(C)CC1 (stereo not given),inactive
10,CN(C)C(=S)Nc1ccc(S(=O)(=O)N2CCCCC2)cc1,inactive
11,O=C(Nc1ccc(Cl)cc1)Nc1nnc(-c2ccncc2)s1,inactive
12,CCN(CC)c1ccc(C=NCCc2ccc(S(N)(=O)=O)cc2)cc1,inactive
13,CC(C)NC(=O)NC(=O)CN1C(=O)NC(Cc2c[nH]c3ccccc23)C1=O (stereo not given),inactive
14,COc1ccc(-c2cc3nc(C)cc(-c4ccc(OC)cc4)n3n2)cc1,inactive
15,COc1ccc(NC(=O)c2cccnc2N2CCOCC2)cc1,inactive
16,COc1cc(CN2CCN(c3ncccn3)CC2)cc(OC)c1,inactive
17,COc1cc(C2NC(=O)NC(C)=C2C(=O)OCC2CCCCC2)ccc1O (stereo not given),inactive
18,Cc1cc(N2C(=O)C(O)=C(C(=O)c3ccco3)C2c2ccc(Cl)cc2)no1 (stereo not given),inactive
19,O=C(NC[C@H]1CCCO1)c1cccc2c1C(=O)c1ccc(-c3ccc(F)cc3OCc3ccccc3)cc1S2(=O)=O,inactive
20,CCOC(=O)Cc1csc(NC(=O)Nc2cccc(OC)c2)n1,inactive
